Laboratory results taken from PubChem BioAssay (NCATS).
Where “and” joins values, the source holds several entries; their conditions need not be identical. Identical values can stand only once. Records with an inconclusive call do not appear. Where a structure was tested more than once in an assay, its records may differ in their call. Calls of active or inactive are those of the source. Unless noted, the call rests on the fitted dose curve; in most records, active means well fitted curve in the direction sought with a large enough effect; inconclusive means small, poorly fitted or top-dose-only effect, or another doubt; inactive means no such curve, though single readings can be large; an effect the other way counts as inactive or inconclusive.

Key:
[1] = biological target: Ubiquitin carboxyl-terminal hydrolase 1 (Homo sapiens) (UniProt O94782); experiment: Inhibitors of USP1/UAF1: Pilot qHTS (AID 504865); further: nearly all actives have a fitted effect of over 35% in size; further: potency means the concentration at half of the fitted maximal effect
Summary of the method: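 In 50mM HEPES pH 7.8 containing 0.5mM EDTA, 1mM TCEP, 0.1 mg/ml BSA and 0.01% Tween-20, 1nM USP1/UAF1 is exposed to compound for 15 min, then Ub-Rho (150nM final) is added and fluorescence is read over time.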

AA1029 = experiment: qHTS profiling for inhibitors of Plasmodium falciparum proliferation (AID 504749); further: nearly all actives have a fitted effect of over 60% in size; further: potency means the concentration at half of the fitted maximal effect; conditions: P. falciparum in erythrocytes, SYBR Green DNA, 72 h; series mostly up to 28.7 µM
Summary of the method: (§1)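 Infected RBCs, 0.3% parasitemia/2.5% Hct final; cpd 72 h, 37 C, 5% CO2; lysis buffer with saponin/triton/SYBR Green I, o/n RT dark; FI 485/535; norm. to artemisinin (0.29 uM) and DMSO.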

ATS189 = experiment: as above; conditions: P. falciparum in erythrocytes, SYBR Green DNA, 72 h; series mostly up to 28.7 µM
Summary of the method: as §1

ATS95 = experiment: as above; conditions: P. falciparum in erythrocytes, SYBR Green DNA, 72 h; series mostly up to 28.7 µM
Summary of the method: as §1

CP215 = experiment: as above; conditions: P. falciparum in erythrocytes, SYBR Green DNA, 72 h; series mostly up to 28.7 µM
Summary of the method: as §1

CP238 = experiment: as above; conditions: P. falciparum in erythrocytes, SYBR Green DNA, 72 h; series mostly up to 28.7 µM
Summary of the method: as §1

CP269 = experiment: as above; conditions: P. falciparum in erythrocytes, SYBR Green DNA, 72 h; series mostly up to 28.7 µM
Summary of the method: as §1

CP286 = experiment: as above; conditions: P. falciparum in erythrocytes, SYBR Green DNA, 72 h; series mostly up to 28.7 µM
Summary of the method: as §1

PC15 = experiment: as above; conditions: P. falciparum in erythrocytes, SYBR Green DNA, 72 h; series mostly up to 28.7 µM
Summary of the method: as §1

[2] = Cell Viability - NIH 3T3 (AID 541); conditions: NIH 3T3 cell viability, qHTS; activity change, negative = cytotoxicity: at 92.2 µM (top of the series); further: nearly all actives have a fitted effect of over 25% in size; further: potency means the concentration at half of the fitted maximal effect;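 on activity change, negative = cytotoxicity: plate controls were DMSO alone for no effect and tamoxifen positive control for full effect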
Summary of the method: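 Luminescent ATP signal (CellTiter-Glo) served as the viability read-out after NIH 3T3 cells were exposed to compounds over a concentration range for 40 hr at 37 °C. Hill-equation modelling of concentration-response data gave AC50.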

CP192 = experiment: qHTS profiling for inhibitors of Plasmodium falciparum proliferation (AID 504749); further: nearly all actives have a fitted effect of over 60% in size; further: potency means the concentration at half of the fitted maximal effect; conditions: P. falciparum in erythrocytes, SYBR Green DNA, 72 h; series mostly up to 28.7 µM
Summary of the method: as §1

CP211 = experiment: as above; conditions: P. falciparum in erythrocytes, SYBR Green DNA, 72 h; series mostly up to 28.7 µM
Summary of the method: as §1

CP266 = experiment: as above; conditions: P. falciparum in erythrocytes, SYBR Green DNA, 72 h; series mostly up to 28.7 µM
Summary of the method: as §1

CP305 = experiment: as above; conditions: P. falciparum in erythrocytes, SYBR Green DNA, 72 h; series mostly up to 28.7 µM
Summary of the method: as §1

CP315 = experiment: as above; conditions: P. falciparum in erythrocytes, SYBR Green DNA, 72 h; series mostly up to 28.7 µM
Summary of the method: as §1

CP329 = experiment: as above; conditions: P. falciparum in erythrocytes, SYBR Green DNA, 72 h; series mostly up to 28.7 µM
Summary of the method: as §1

CP335 = experiment: as above; conditions: P. falciparum in erythrocytes, SYBR Green DNA, 72 h; series mostly up to 28.7 µM
Summary of the method: as §1

W2 = experiment: as above; conditions: P. falciparum in erythrocytes, SYBR Green DNA, 72 h; series mostly up to 28.7 µM
Summary of the method: as §1

[3] = qHTS assay for small molecule agonists of the antioxidant response element (ARE) signaling pathway measured by Nrf2-dependant transcriptional activity - cell viability counter screen (AID 720653; active means well fitted curve in the direction sought with a large enough effect in the repeat runs; an effect the other way counts as inactive or inconclusive; further: on the % scale 0 is the no-effect control and ±100 the full control effect); conditions: ARE-bla HepG2 viability, CellTiter-Glo ATP luminescence, 16 h; max response: stronger effect = lower value
Summary of the method: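 Cytotoxicity counter screen: intracellular ATP quantified by CellTiter-Glo luminescence in the same ARE-bla HepG2 plates, after 16 h compound exposure and a 2 h beta-lactamase substrate step.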

DIV30 = experiment: qHTS profiling for inhibitors of Plasmodium falciparum proliferation (AID 504749); further: nearly all actives have a fitted effect of over 60% in size; further: potency means the concentration at half of the fitted maximal effect; conditions: P. falciparum in erythrocytes, SYBR Green DNA, 72 h; series mostly up to 28.7 µM
Summary of the method: as §1

Chain of Ubiquitin carboxyl-terminal hydrolase 1 (Homo sapiens) (O94782 whole entry, looked up): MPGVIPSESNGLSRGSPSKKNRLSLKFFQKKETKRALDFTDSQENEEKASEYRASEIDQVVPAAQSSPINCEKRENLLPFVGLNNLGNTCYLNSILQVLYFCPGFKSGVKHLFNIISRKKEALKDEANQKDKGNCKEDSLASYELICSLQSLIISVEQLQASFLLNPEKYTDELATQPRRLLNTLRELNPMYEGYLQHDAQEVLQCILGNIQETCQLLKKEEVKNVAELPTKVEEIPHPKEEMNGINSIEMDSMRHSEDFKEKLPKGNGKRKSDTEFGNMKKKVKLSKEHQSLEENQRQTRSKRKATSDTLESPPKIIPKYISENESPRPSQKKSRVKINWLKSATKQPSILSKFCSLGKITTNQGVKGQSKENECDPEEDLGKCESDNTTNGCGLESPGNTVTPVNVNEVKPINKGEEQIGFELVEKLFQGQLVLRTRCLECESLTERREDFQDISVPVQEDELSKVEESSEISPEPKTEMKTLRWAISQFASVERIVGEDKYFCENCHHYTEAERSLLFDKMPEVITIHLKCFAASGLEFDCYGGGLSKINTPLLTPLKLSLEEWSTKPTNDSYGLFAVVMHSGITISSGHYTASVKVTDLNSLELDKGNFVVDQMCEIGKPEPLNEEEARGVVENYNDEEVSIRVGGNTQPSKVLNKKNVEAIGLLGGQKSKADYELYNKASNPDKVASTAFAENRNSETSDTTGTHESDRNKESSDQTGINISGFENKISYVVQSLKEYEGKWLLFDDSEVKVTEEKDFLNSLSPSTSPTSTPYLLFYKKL

CC(C)(CO)C(O)C(=O)NCCCC(=O)O (configuration not stated)
active: Potency (ATS189) 2.82 µM | Potency (CP215) 12 µM | Potency (CP238) 17.8 µM | Potency (CP269) 16.9 µM | Potency (CP286) 10 µM
inactive: Potency [1] | Potency (AA1029) | Potency (ATS95) | Potency (PC15)

O=C(O)c1ccccc1C(c1ccc(O)cc1)c1ccc(O)cc1
inactive: Potency [2]

O=NCc1ccc([N+](=O)[O-])o1
inactive: Potency [1] | Potency (AA1029) | Potency (ATS189) | Potency (ATS95) | Potency (CP192) | Potency (CP211) | Potency (CP238) | Potency (CP266) | Potency (CP286) | Potency (CP305) | Potency (CP315) | Potency (CP329) | Potency (CP335) | Potency (PC15)
active: Potency (W2) 6.01 µM

CCO[Si](CCCN)(OCC)OCC
inactive: max response [3] -1.9% and -14%

COC(=O)c1ccc(C)cc1
inactive: Potency [2]

CC1=CC(C)(C)Nc2ccccc21
inactive: Potency [2] | max response [3] 0.655% and 4.88%

CCCCOCCO
inactive: max response [3] 4.17% and -5.63% and -2.53%

COC(=O)c1ccc(C=O)cc1
inactive: max response [3] -1.73% and -0.32%

Clc1cc(Cl)c(Cl)c(Cl)c1Cl
inactive: Potency [2]

C/C=C\c1ccc(OC)cc1
inactive: Potency [1] | Potency (AA1029) | Potency (ATS189) | Potency (ATS95) | Potency (CP192) | Potency (CP211) | Potency (CP215) | Potency (CP238) | Potency (CP266) | Potency (CP269) | Potency (CP286) | Potency (CP305) | Potency (CP315) | Potency (CP329) | Potency (CP335) | Potency (DIV30) | Potency (PC15) | Potency (W2)

CCN1/C(=C/C=C/C=C/c2sc3ccccc3[n+]2CC)Sc2ccccc21
active: Potency [1] 22.4 µM | Potency (AA1029) 3.98 µM | Potency (ATS189) 4.47 µM | Potency (ATS95) 5.01 µM | Potency (CP192) 5.36 µM | Potency (CP211) 6.01 µM | Potency (CP215) 6.75 µM | Potency (CP238) 3.16 µM | Potency (CP266) 9.53 µM | Potency (CP269) 15.1 µM | Potency (CP286) 0.708 µM | Potency (CP305) 10.7 µM | Potency (CP315) 12 µM | Potency (CP329) 6.75 µM | Potency (CP335) 1.07 µM | Potency (DIV30) 12 µM | Potency (PC15) 4.47 µM | Potency (W2) 1.51 µM

Cc1ccccc1C
inactive: max response [3] -17.8% and 4.54%

COc1c2ccoc2cc2oc(=O)ccc12
inactive: max response [3] 3.31%

CN(C)CCCCCCN(C)C
inactive: Potency [2] | Potency [1] | max response [3] 1.08% | Potency (AA1029) | Potency (ATS189) | Potency (ATS95) | Potency (CP192) | Potency (CP211) | Potency (CP215) | Potency (CP238) | Potency (CP266) | Potency (CP269) | Potency (CP286) | Potency (CP305) | Potency (CP315) | Potency (CP329) | Potency (CP335) | Potency (DIV30) | Potency (PC15) | Potency (W2)

COc1ccc2nc(N)sc2c1
inactive: max response [3] -11.5% and -7.03%

CCCCCCCCCCCCCCC1CO1 (configuration not stated)
inactive: max response [3] -2.08% and 0.668%

Cc1ccc([N+](=O)[O-])c(C)c1
inactive: Potency [2]

CC(C)=CCCC(C)CCO (configuration not stated)
inactive: Potency [2] | Potency [1]

CCCCCCCCO
inactive: max response [3] -1.13% and 11.2% and -1.97%

Cc1cccc([N+](=O)[O-])c1C
inactive: Potency [2] | max response [3] 4.89% and -2.35%

C1OCOCO1
inactive: Potency [2] | Potency [1] | max response [3] -3.94% | Potency (AA1029) | Potency (ATS189) | Potency (ATS95) | Potency (CP192) | Potency (CP211) | Potency (CP215) | Potency (CP238) | Potency (CP266) | Potency (CP269) | Potency (CP286) | Potency (CP305) | Potency (CP315) | Potency (CP329) | Potency (CP335) | Potency (DIV30) | Potency (PC15) | Potency (W2)

CCCCC(CC)CN (configuration not stated)
12.6 µM (active) and inactive: Potency [2]

CCC(C)c1ccccc1O (configuration not stated)
inactive: Potency [2]

CCCN(CCC)C(=O)SCC
inactive: max response [3] -4.11% and 2.96%

O=C1c2ccccc2C(=O)C1c1ccc2ccccc2n1
active: activity change, negative = cytotoxicity [2] -106%

CN1CC[C@H](CN2c3ccccc3Sc3ccccc32)C1
inactive: Potency [1] | Potency (CP192) | Potency (CP266) | Potency (CP315) | Potency (CP329)
active: Potency (AA1029) 5.01 µM | Potency (ATS189) 11.2 µM | Potency (ATS95) 12.6 µM | Potency (CP238) 8.91 µM | Potency (CP269) 15.1 µM | Potency (CP286) 12.6 µM | Potency (CP305) 15.1 µM | Potency (DIV30) 13.5 µM | Potency (PC15) 11.2 µM | Potency (W2) 1.9 µM
